# Several values for one entry are separate records, joined by “and”; a condition that tells them apart may be missing. Identical values can stand only once. Compounds without any hit were thinned out: in the full panel of roughly 83,000, 20% have a hit.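 Cells were grown in 96-well plates and exposed to the test compound at a single concentration for 48 hours; results are reported as percent growth, with values below 10 considered active.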 Activity calls are given as the source filed them.
# Experiments:
# Experiment in all cases: NCI-60 one-dose screen, 48 h (100 = growth as untreated, 0 = no growth, -100 = all killed)
# Conditions in all cases: 10 µM unless noted
# NCI-H23 lung = test system: NCI-H23 lung
# NCI-H226 lung = test system: NCI-H226 lung
# NCI-H322M lung = test system: NCI-H322M lung
# HOP-62 NSCLC = test system: HOP-62 NSCLC
# NCI-H460 lung = test system: NCI-H460 lung
# HOP-92 NSCLC = test system: HOP-92 NSCLC
# NCI-H522 lung = test system: NCI-H522 lung
# A549/ATCC NSCLC = test system: A549/ATCC NSCLC
# 786-0 renal = test system: 786-0 renal
# COLO 205 colon = test system: COLO 205 colon
# DU-145 prostate = test system: DU-145 prostate
# K-562 leukemia = test system: K-562 leukemia
# MALME-3M melanoma = test system: MALME-3M melanoma
# MDA-MB-231 breast = test system: MDA-MB-231 breast
# RXF 393 renal = test system: RXF 393 renal
# SF-268 CNS = test system: SF-268 CNS
# SF-295 CNS = test system: SF-295 CNS
# SF-539 CNS = test system: SF-539 CNS
# UACC-257 melanoma = test system: UACC-257 melanoma
# M14 melanoma = test system: M14 melanoma
SMILES,growth (NCI-H23 lung),growth (NCI-H226 lung),growth (NCI-H322M lung),growth (HOP-62 NSCLC),growth (NCI-H460 lung),growth (HOP-92 NSCLC),growth (NCI-H522 lung),growth (A549/ATCC NSCLC),growth (786-0 renal),growth (COLO 205 colon),growth (DU-145 prostate),growth (K-562 leukemia),growth (MALME-3M melanoma),growth (MDA-MB-231 breast),growth (RXF 393 renal),growth (SF-268 CNS),growth (SF-295 CNS),growth (SF-539 CNS),growth (UACC-257 melanoma),growth (M14 melanoma)
COc1c(F)cc(-n2c(C(=O)N3CC(F)C3)cc3cccnc32)cc1F,94.1% (inactive),96.2% (inactive),95.1% (inactive),97.8% (inactive),106% (inactive),82.7% (inactive),91.2% (inactive),113% (inactive),103% (inactive),118% (inactive),106% (inactive),95.5% (inactive),121% (inactive),96.5% (inactive),107% (inactive),94.9% (inactive),102% (inactive),98% (inactive),102% (inactive),119% (inactive)
Cc1ccc2c(c1)C(C)Cc1c(ncnc1-n1cnc3cc(C)ccc31)N2C (stereo not given),34% (inactive),47.4% (inactive),63.5% (inactive),27.6% (inactive),3.51% (active),10.4% (inactive),-30% (active),8.39% (active),10.7% (inactive),-51.2% (active),10.9% (inactive),6.54% (active),76.9% (inactive),38.5% (inactive),21.3% (inactive),25.6% (inactive),2.2% (active),16.8% (inactive),25.6% (inactive),17.7% (inactive)
CCCCCCCCCCCCCCCC[N+](C)(C)CCN(Cc1ccc(OC)cc1)c1ncccn1,41.5% (inactive),48.3% (inactive) and 60.2% (inactive),-81.8% (active) and 74.2% (inactive),-100% (active) and 65.2% (inactive),-84.1% (active) and 67.4% (inactive),-66.1% (active) and 15.6% (inactive),-91.2% (active) and 23.4% (inactive),-86.1% (active) and 54.4% (inactive),-33.7% (active) and 61.9% (inactive),-100% (active) and 33.1% (inactive),-100% (active) and 69.4% (inactive),35.5% (inactive),-70.3% (active) and 43.8% (inactive),-82.5% (active) and 47.1% (inactive),-58.4% (active) and -49.8% (active),-92.9% (active) and 38% (inactive),-90.6% (active),-91.3% (active) and 71.2% (inactive),25.2% (inactive) and 28.7% (inactive),-62.6% (active) and -17.7% (active)
Cc1c(C(C)(C)O)cn2ncnc(Oc3ccc(NC(=O)Nc4ccc(Cl)c(C(F)(F)F)c4)cc3)c12,23.6% (inactive),65.5% (inactive),56.7% (inactive),65.4% (inactive),13.1% (inactive),4.28% (active),11.6% (inactive),32.8% (inactive),26.5% (inactive),45.6% (inactive),57.6% (inactive),14.9% (inactive),51.2% (inactive),32.2% (inactive),39% (inactive),45.3% (inactive),16% (inactive),25.9% (inactive),66.5% (inactive),36.7% (inactive)
Cc1nn(-c2nc(-c3cc4ccccc4oc3=O)cs2)c(C)c1N=Nc1ccccc1,98% (inactive),105% (inactive),97.3% (inactive),102% (inactive),108% (inactive),79.9% (inactive),97.8% (inactive),114% (inactive),104% (inactive),114% (inactive),90.4% (inactive),93% (inactive),96.5% (inactive),87.8% (inactive),112% (inactive),105% (inactive),104% (inactive),102% (inactive),103% (inactive),110% (inactive)
Cc1ccc(/C=C2\COc3ccc(O)c(O)c3C2=O)cc1,29.1% (inactive),61.5% (inactive),31.3% (inactive),-1.56% (active),8.32% (active),-18% (active),-74.8% (active),27.4% (inactive),-71% (active),30.2% (inactive),4.29% (active),13% (inactive),-27.3% (active),-24.8% (active),-35.3% (active),-37.6% (active),33.1% (inactive),-63.9% (active),10.1% (inactive),3.41% (active)
